± gives the standard deviation of the averaged measurements. In all, about 33,000 sequences were measured (“E-score (rank enrichment, -0.5 to 0.5)”: median about -0.0068, highest 2% from about 0.24 on). The sample as a whole holds a higher share of the highest values than the screen did.
tested on: muMax20 (Max(13-93) K31hArg/K57hArg, M65Nle); test: PBM 8-mer E-score (E-score (rank enrichment, -0.5 to 0.5)); higher = stronger preferential binding
Protocol: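 Protein binding microarray (universal PBM chip covering all 10-mers in fixed probe flanks) with chemically synthesized human Max(13-93) bHLH-LZ analogs (not full-length Max) bearing noncanonical residues (hArg, Tha, Aib, Nle at 65) and aromatic Cys staples. Read-out per 8-mer (and its reverse complement): E-score (rank-based enrichment, -0.5 to 0.5) and Z-score of median probe intensity.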

Row | Sequence | PBM 8-mer E-score
1 | ATGTTGCA | 0.122 ± 0.029
2 | CAATACAC | 0.194 ± 0.043
3 | GTTATAAA | 0.239 ± 0.037
4 | ACTTCCTC | 0.052 ± 0.096
5 | CTTGGAGC | -0.103 ± 0.13
6 | CAGCCGAC | -0.22 ± 0.12
7 | CACATATA | 0.325 ± 0.081
8 | AATAAAGG | 0.0493 ± 0.095
9 | ACGTGAGA | 0.168 ± 0.054
10 | CAAAACCC | 0.145 ± 0.0083
11 | GAATACAC | 0.123 ± 0.014
12 | GCAGAGCA | -0.187 ± 0.06
13 | CAACAATC | 0.0661 ± 0.052
14 | AATATAGA | 0.292 ± 0.049
15 | ATGTTATA | 0.193 ± 0.12
16 | ACGTGAGT | 0.2594 ± 0.0012
17 | CAATACTA | 0.16 ± 0.062
18 | AATTGGGT | 0.181 ± 0.051
19 | AACTTATG | 0.0994 ± 0.081
20 | ATTTCCTA | 0.137 ± 0.029
21 | AACGTGAC | 0.155 ± 0.0051
22 | AATTTGAA | 0.149 ± 0.027
23 | GGCGCAAA | -0.148 ± 0.17
24 | GTGTGTTA | 0.268 ± 0.0066
25 | ATAACGTA | 0.24 ± 0.0069
26 | ACGCACGT | 0.288 ± 0.066

Row | Sequence | PBM 8-mer E-score
27 | CAAAGCTC | -0.178 ± 0.079
28 | GCATAAGA | 0.107 ± 0.021
29 | ATAGCAAG | 0.248 ± 0.0032
30 | ACACGTGC | 0.452 ± 0.05
31 | AATCTTTG | 0.0923 ± 0.013
32 | CTACTAAG | -0.0701 ± 0.18
33 | AGCCGCCG | -0.192 ± 0.18
34 | ACCCACGA | 0.0663 ± 0.055
35 | CATTATTA | 0.242 ± 0.051
36 | ATACAAGA | 0.0614 ± 0.015
37 | ACGTGTCA | 0.278 ± 0.094
38 | ACGTGGTA | 0.309 ± 0.021
39 | ACTACAAG | 0.135 ± 0.062
40 | GCGGTTGA | -0.134 ± 0.11
41 | GAATGTAA | 0.0967 ± 0.041
42 | AACAAGTC | 0.141 ± 0.024
43 | AGGTGTTG | -0.0311 ± 0.062
44 | CCAAGTGG | -0.15414 ± 2.1e-05
45 | GAATAACC | 0.0359 ± 0.041
46 | TCGGCCAA | -0.181 ± 0.076
47 | ACGCGTGC | 0.253 ± 0.042
48 | GTAATAAC | 0.156 ± 0.072
49 | CTTTTCAC | 0.311 ± 0.078
50 | AATTGGCC | -0.0791 ± 0.05
51 | AAATACTA | 0.193 ± 0.081
52 | AAATCACA | 0.203 ± 0.026

Row | Sequence | PBM 8-mer E-score
53 | ATAAGAGG | 0.0841 ± 0.026
54 | ATGACACA | 0.156 ± 0.0051
55 | GATATAAA | 0.139 ± 0.03
56 | AAACTGGA | 0.098 ± 0.12
57 | ATTTTGAA | 0.253 ± 0.084
58 | AGGTGTTC | 0.157 ± 0.0061
59 | CAATGATG | -0.00417 ± 0.0019
60 | AATAATTC | 0.179 ± 0.12
61 | AATCAGCT | 0.298 ± 0.065
62 | ACGTGGTC | 0.213 ± 0.093
63 | CTCCCGTA | 0.0488 ± 0.069
64 | GACGCAGA | -0.0585 ± 0.079
65 | GCGTGTTA | 0.195 ± 0.089
66 | ACGAGCAG | -0.0192 ± 0.02
67 | GACATCCC | -0.00641 ± 0.062
68 | TACCCCAA | 0.157 ± 0.005
69 | ATGTATTG | 0.251 ± 0.048
70 | GAGCAGCC | -0.196 ± 0.0049
71 | ATACACAG | 0.0766 ± 0.089
72 | CTGGGAGC | -0.247 ± 0.043
73 | ACAACCCC | 0.0696 ± 0.03
74 | ATATACTA | 0.3084 ± 0.0014
75 | GACGCCAC | -0.137 ± 0.094
76 | TAAGATAA | 0.0507 ± 0.17
77 | CGATGGAG | -0.153 ± 0.037
78 | TGGCGGAA | -0.0751 ± 0.029

Row | Sequence | PBM 8-mer E-score
79 | GTGACACA | 0.0546 ± 0.001
80 | ACTTCAAT | 0.173 ± 0.027
81 | GAATATAC | 0.157 ± 0.014
82 | CGCAGAGA | -0.0723 ± 0.14
83 | AGATACAG | 0.218 ± 0.024
84 | TACTTCTA | 0.272 ± 0.091
85 | GAAAACAC | 0.0158 ± 0.069
86 | CCTGCTGC | -0.107 ± 0.061
87 | CGTGCTCC | 0.0253 ± 0.0099
88 | GGGCCCCC | -0.386 ± 0.075
89 | CGTTATAG | 0.262 ± 0.046
90 | ATTTATTC | 0.241 ± 0.046
91 | ATTTAATA | 0.245 ± 0.097
92 | AACGCGGA | -0.13 ± 0.019
93 | ATTAACTA | 0.283 ± 0.017
94 | CTTATTAC | 0.101 ± 0.014
95 | TGTGGTAA | 0.244 ± 0.067
96 | TATAAAGA | 0.252 ± 0.053
97 | ATCATGTA | 0.108 ± 0.027
98 | AAGCACTT | 0.132 ± 0.045
99 | AGACGTGA | 0.104 ± 0.027
100 | CCTTAACC | -0.159 ± 0.009
101 | TACGGCAA | 0.0936 ± 0.016
102 | CTAAATTA | 0.0189 ± 0.047
103 | ACCTGTTG | 0.112 ± 0.12
104 | AATTAATA | 0.271 ± 0.013

Row | Sequence | PBM 8-mer E-score
105 | ATTAACTC | 0.173 ± 0.0096
106 | CCGTGCCG | -0.206 ± 0.017
107 | ACCAGAAC | 0.0216 ± 0.026
108 | ACGTGAGG | 0.111 ± 0.1
109 | ATAATCAA | 0.0671 ± 0.022
110 | AGACAATG | 0.0426 ± 0.00081
111 | ACACGCGG | 0.246 ± 0.046
112 | GACGCTCC | -0.151 ± 0.072
113 | AGTGTCCC | -0.0112 ± 0.012
114 | AGTTAGTC | -0.094 ± 0.036
115 | ACACTCGG | -0.0657 ± 0.025
116 | AAGTGATC | 0.074 ± 0.034
117 | CGCCGCTA | -0.204 ± 0.0029
118 | ATATAACA | 0.262 ± 0.032
119 | AAATGTAC | 0.238 ± 0.048
120 | TACAAAAA | 0.285 ± 0.024
121 | ATAAAAAA | 0.189 ± 0.02
122 | CAGCCAAG | -0.147 ± 0.066
123 | CCAAATAC | 0.13 ± 0.031
124 | AACGAATC | 0.023 ± 0.089
125 | ATCACACA | 0.251 ± 0.021
126 | GATAAGCC | -0.111 ± 0.075
127 | CCAACCAG | -0.16 ± 0.022
128 | CTGATATA | 0.0184 ± 0.051
129 | CTGAGTTA | -0.0809 ± 0.031
130 | ATGTAAAA | 0.221 ± 0.049

Row | Sequence | PBM 8-mer E-score
131 | AAGATATA | 0.26 ± 0.041
132 | CCCAGTAG | -0.0372 ± 0.037
133 | ATATTAAG | 0.163 ± 0.058
134 | ACTTTCTA | 0.237 ± 0.046
135 | CCTACAAC | 0.13 ± 0.0096
136 | CTACCAAC | 0.118 ± 0.079
137 | ACATAATC | 0.0995 ± 0.051
138 | ACCCCTCC | 0.155 ± 0.011
139 | CAGTGCTA | -0.08 ± 0.053
140 | GGACAGCC | -0.155 ± 0.053
141 | TGCATTAA | 0.277 ± 0.062
142 | CTGTAACA | 0.0977 ± 0.058
143 | GGAGAACC | -0.142 ± 0.092
144 | AATGTATA | 0.279 ± 0.074
145 | TATCAACA | 0.158 ± 0.054
146 | ACAATATA | 0.211 ± 0.037
147 | ACATTTGG | 0.0453 ± 0.092
148 | ATGCATGC | 0.198 ± 0.11
149 | CCCAATTA | 0.187 ± 0.097
150 | AGGGGAAG | -0.0693 ± 0.071
151 | ACATACGC | 0.078 ± 0.081
152 | GATAAAAA | 0.204 ± 0.016
153 | AAGGAGAA | 0.172 ± 0.0052
154 | GAACAATA | 0.0766 ± 0.03
155 | ATTTTGAG | 0.111 ± 0.012
156 | CGATATAG | 0.044 ± 0.12

Row | Sequence | PBM 8-mer E-score
157 | CAGGCGCC | -0.0488 ± 0.0079
158 | GCGGCTGA | -0.177 ± 0.019
159 | ATAGATGA | 0.0906 ± 0.033
160 | AAGATGTG | 0.128 ± 0.009
161 | CTACTATA | 0.249 ± 0.062
162 | AAGTAGCC | -0.0862 ± 0.0056
163 | CTCTATGA | -0.000995 ± 0.044
164 | AACAAGTT | 0.0361 ± 0.093
165 | TATTAAAA | 0.226 ± 0.062
166 | GCCGCCCC | -0.0538 ± 0.0099
167 | CTTAAATA | 0.0909 ± 0.014
168 | ATTGCAGA | -0.0371 ± 0.034
169 | GGTAAACA | 0.163 ± 0.037
170 | ATCTACTA | 0.2783 ± 0.0027
171 | AAGCATGC | 0.254 ± 0.074
172 | GTGAGTGA | -0.073 ± 0.17
173 | TCTCCGAA | -0.233 ± 0.047
174 | GCATATGA | 0.186 ± 0.04
175 | GACAATAA | 0.216 ± 0.067
176 | ACGAAAAG | 0.154 ± 0.00054
